Measurements from publication PMC7862700, “An all-to-all approach to the identification of sequence-specific readers for epigenetic DNA modifications on cytosine”.

Key:
Assay in all cases: DAPPL (digital affinity profiling via proximity ligation, sequencing); 10 mM Tris-HCl pH 7.5, 50 mM NaCl, 1 mM DTT, 4% glycerol, room temperature, 30 min; GST-TFs on glutathione beads, 16-mer random dsDNA library, 0.1% formaldehyde crosslink after washing; high values mean tight binding
Settings in all cases: protein: recombinant; tags: N-terminal GST; dsDNA, one strand shown
FLI1 = target: T1, FLI1 (Homo sapiens, UniProt Q01543 1-452)
T1 sequence: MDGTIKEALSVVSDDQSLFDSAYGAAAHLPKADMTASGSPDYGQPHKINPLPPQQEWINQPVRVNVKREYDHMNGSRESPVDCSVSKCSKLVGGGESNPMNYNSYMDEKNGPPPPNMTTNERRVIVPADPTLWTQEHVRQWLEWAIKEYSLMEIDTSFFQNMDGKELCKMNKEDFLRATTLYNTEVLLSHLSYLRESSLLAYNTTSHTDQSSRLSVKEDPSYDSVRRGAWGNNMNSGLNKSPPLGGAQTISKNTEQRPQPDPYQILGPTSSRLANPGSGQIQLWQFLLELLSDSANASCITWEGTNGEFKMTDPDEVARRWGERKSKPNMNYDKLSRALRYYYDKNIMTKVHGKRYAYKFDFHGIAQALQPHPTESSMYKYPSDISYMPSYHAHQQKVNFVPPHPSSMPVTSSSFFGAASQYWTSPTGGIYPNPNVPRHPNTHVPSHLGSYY
Method in brief: (§1)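 Pools were built from human transcription factors expressed in yeast as GST fusions, captured on glutathione beads and DNA-barcoded, along with a tag-only sample. Incubation with 200 nmole of a 16-mer random double-stranded DNA library lasted 30 min at room temperature in Tris/NaCl/DTT/glycerol buffer, and was followed by washing, 0.1% formaldehyde crosslinking, proximity ligation, PCR amplification and Illumina NextSeq500 sequencing. Binding signal is the quotient of each hexamer's read frequency for a factor and its frequency for the tag-only sample.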

ELK1 = target: T2, ELK1 (Homo sapiens, UniProt P19419 1-428)
T2 sequence: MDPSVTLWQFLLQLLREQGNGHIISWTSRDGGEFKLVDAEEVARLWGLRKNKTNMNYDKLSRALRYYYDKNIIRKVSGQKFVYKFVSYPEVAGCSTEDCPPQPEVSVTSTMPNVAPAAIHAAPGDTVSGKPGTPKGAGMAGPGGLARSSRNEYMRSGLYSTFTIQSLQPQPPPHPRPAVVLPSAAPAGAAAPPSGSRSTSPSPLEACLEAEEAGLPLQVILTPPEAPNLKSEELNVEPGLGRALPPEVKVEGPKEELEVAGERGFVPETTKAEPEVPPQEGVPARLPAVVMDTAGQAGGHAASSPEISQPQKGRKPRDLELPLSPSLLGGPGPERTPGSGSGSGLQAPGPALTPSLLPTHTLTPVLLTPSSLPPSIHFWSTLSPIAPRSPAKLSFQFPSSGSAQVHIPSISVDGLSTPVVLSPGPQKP
Method in brief: as §1

GABPA = target: T3, GABPA (Homo sapiens, UniProt Q06546 1-454)
T3 sequence: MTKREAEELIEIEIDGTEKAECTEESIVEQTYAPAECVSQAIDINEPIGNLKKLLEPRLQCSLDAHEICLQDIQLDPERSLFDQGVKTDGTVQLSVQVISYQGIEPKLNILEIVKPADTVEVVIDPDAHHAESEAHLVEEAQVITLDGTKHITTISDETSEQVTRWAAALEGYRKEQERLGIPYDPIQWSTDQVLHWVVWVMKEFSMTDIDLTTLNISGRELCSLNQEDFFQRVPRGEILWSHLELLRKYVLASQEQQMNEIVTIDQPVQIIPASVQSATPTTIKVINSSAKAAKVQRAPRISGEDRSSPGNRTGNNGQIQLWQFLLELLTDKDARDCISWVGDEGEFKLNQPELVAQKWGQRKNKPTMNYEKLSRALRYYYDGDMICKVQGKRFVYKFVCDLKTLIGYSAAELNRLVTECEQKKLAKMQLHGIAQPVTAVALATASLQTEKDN
Method in brief: as §1

ERG = target: T4, ERG (Homo sapiens, UniProt P11308 1-479)
T4 sequence: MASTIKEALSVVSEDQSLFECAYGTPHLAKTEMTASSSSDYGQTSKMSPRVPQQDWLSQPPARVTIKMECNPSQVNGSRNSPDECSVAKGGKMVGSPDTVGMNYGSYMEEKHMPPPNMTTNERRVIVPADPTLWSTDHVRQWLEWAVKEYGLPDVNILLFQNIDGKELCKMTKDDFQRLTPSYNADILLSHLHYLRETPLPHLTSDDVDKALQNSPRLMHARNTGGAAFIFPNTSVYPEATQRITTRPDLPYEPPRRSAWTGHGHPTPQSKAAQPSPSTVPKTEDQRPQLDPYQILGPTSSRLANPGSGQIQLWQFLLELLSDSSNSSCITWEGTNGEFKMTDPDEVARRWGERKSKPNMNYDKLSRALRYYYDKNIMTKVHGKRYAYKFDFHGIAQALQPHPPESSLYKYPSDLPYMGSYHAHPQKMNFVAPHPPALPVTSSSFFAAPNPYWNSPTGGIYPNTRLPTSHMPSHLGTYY
Method in brief: as §1

ELF1 = ELF1 (Homo sapiens, UniProt P32519 1-619)
Method in brief: as §1

EHF = target: T5, EHF (Homo sapiens, UniProt Q9NZC4 1-300)
T5 sequence: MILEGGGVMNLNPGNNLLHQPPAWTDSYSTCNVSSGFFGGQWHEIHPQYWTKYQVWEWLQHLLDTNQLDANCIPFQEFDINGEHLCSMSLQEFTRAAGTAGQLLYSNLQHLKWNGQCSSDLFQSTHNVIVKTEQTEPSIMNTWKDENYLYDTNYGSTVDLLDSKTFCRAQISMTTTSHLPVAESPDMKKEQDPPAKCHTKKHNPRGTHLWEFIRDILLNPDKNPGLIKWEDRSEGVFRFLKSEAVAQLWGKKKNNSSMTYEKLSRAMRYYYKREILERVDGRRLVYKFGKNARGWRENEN
Method in brief: as §1

SPIB = SPIB (Homo sapiens, UniProt Q01892 1-262)
Method in brief: as §1

FEV = target: T6, FEV (Homo sapiens, UniProt Q99581 1-238)
T6 sequence: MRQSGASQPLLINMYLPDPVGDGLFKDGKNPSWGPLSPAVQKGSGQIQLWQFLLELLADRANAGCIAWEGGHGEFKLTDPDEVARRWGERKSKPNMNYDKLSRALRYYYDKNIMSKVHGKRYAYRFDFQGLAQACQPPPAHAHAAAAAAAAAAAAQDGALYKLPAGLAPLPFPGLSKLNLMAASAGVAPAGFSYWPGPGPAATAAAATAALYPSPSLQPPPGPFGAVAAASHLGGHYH
Method in brief: as §1

ETV5 = ETV5 (Homo sapiens, UniProt P41161 1-510)
Method in brief: as §1

ELF4 = ELF4 (Homo sapiens, UniProt Q99607 1-663)
Method in brief: as §1

ETV2 = target: T7, ETV2 (Homo sapiens, UniProt O00321 1-342)
T7 sequence: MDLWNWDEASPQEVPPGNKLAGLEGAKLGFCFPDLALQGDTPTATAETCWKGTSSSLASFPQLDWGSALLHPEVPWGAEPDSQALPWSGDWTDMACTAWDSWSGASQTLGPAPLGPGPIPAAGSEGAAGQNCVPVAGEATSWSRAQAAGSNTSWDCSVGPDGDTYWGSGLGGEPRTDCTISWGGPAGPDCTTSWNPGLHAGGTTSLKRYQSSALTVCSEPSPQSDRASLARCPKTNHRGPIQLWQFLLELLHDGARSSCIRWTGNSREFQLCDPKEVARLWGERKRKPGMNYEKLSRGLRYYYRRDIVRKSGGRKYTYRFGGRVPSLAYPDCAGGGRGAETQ
Method in brief: as §1

ELF3 = target: T8, ELF3 (Homo sapiens, UniProt P78545 1-371)
T8 sequence: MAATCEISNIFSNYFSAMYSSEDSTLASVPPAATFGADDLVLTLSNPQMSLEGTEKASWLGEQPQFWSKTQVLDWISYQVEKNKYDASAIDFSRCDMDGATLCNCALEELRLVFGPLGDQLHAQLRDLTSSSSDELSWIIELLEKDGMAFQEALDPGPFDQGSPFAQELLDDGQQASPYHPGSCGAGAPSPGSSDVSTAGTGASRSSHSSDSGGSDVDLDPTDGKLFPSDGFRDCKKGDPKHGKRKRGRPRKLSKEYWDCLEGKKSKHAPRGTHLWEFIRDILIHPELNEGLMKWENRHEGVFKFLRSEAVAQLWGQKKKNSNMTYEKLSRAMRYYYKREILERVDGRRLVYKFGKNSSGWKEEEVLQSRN
Method in brief: as §1

ERF = target: T9, ERF (Homo sapiens, UniProt P50548 1-548)
T9 sequence: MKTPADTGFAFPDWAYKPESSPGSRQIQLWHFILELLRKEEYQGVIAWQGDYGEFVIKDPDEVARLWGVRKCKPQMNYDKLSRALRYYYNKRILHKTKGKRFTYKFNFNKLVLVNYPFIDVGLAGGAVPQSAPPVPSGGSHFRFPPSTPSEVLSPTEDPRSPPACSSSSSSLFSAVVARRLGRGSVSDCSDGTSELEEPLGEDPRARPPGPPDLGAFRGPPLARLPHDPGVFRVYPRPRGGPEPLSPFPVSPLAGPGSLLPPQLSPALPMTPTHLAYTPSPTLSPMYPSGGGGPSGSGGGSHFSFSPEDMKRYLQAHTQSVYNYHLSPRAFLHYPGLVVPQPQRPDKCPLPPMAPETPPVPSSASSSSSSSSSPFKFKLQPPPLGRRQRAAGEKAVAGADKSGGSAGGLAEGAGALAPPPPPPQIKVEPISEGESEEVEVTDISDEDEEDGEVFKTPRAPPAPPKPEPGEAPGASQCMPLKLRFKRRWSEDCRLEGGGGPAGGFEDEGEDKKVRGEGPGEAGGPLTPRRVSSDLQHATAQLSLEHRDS
Method in brief: as §1

ETV3L = target: T10, ETV3L (Homo sapiens, UniProt Q6ZN32 1-361)
T10 sequence: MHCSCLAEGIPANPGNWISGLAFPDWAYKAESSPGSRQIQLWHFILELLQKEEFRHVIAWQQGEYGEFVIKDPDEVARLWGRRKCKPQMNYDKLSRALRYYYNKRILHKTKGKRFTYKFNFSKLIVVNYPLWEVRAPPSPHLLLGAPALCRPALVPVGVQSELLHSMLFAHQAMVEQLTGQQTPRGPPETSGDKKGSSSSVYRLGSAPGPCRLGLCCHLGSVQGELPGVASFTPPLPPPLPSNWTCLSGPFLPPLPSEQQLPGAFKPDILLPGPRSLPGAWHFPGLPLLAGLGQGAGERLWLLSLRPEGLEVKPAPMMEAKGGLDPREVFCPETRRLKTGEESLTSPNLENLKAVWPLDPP
Method in brief: as §1

ETS2 = target: T11, ETS2 (Homo sapiens, UniProt P15036 1-469)
T11 sequence: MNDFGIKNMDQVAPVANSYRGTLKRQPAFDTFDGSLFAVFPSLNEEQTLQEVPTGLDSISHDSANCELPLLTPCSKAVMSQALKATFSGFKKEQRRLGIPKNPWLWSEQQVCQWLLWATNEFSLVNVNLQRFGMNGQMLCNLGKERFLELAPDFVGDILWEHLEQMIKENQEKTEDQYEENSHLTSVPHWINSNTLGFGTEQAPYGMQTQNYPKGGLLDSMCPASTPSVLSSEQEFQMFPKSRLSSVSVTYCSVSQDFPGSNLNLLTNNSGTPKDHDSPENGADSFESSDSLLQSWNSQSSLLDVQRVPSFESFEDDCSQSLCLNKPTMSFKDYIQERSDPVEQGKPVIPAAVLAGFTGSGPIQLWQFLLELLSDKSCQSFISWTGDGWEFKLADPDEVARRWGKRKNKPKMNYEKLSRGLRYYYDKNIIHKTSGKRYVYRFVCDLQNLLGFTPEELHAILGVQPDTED
Method in brief: as §1

ETV3 = target: T12, ETV3 (Homo sapiens, UniProt P41162-2 1-143)
T12 sequence: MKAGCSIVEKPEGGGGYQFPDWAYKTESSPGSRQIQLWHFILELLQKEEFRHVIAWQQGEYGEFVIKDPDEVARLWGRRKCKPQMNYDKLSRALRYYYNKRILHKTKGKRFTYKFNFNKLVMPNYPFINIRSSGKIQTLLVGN
Method in brief: as §1

ETV6 = ETV6 (Homo sapiens, UniProt P41212 1-452)
Method in brief: as §1

Chain of ELF1 (P32519 whole entry): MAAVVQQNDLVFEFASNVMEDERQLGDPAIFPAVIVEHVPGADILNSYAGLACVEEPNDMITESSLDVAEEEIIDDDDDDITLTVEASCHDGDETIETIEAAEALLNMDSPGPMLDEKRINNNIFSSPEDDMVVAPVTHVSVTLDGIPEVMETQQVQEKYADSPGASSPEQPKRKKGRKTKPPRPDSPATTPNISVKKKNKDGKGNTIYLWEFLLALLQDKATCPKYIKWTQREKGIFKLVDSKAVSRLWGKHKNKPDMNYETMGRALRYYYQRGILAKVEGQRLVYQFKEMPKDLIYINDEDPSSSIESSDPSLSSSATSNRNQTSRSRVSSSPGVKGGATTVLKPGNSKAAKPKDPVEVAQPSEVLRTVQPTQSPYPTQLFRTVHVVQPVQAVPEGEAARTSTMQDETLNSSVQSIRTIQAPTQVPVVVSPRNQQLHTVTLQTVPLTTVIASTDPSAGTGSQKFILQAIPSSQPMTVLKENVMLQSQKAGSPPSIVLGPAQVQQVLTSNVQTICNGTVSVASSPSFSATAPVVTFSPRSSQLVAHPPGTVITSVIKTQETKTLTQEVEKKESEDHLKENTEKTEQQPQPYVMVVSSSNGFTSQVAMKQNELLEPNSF
Chain of ETV6 (P41212 whole entry): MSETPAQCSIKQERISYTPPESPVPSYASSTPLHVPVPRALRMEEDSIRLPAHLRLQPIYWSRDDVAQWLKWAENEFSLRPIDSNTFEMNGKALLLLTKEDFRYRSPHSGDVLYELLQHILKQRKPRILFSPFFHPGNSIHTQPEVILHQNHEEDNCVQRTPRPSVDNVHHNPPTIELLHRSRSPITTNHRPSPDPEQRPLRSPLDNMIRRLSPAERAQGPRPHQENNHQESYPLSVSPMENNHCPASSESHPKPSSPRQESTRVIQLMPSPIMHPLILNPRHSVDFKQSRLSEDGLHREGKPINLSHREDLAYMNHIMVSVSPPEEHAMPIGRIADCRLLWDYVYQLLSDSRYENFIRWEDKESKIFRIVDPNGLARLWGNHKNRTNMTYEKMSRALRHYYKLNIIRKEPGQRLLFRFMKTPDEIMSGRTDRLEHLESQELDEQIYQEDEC
Chain of ELF4 (Q99607 whole entry): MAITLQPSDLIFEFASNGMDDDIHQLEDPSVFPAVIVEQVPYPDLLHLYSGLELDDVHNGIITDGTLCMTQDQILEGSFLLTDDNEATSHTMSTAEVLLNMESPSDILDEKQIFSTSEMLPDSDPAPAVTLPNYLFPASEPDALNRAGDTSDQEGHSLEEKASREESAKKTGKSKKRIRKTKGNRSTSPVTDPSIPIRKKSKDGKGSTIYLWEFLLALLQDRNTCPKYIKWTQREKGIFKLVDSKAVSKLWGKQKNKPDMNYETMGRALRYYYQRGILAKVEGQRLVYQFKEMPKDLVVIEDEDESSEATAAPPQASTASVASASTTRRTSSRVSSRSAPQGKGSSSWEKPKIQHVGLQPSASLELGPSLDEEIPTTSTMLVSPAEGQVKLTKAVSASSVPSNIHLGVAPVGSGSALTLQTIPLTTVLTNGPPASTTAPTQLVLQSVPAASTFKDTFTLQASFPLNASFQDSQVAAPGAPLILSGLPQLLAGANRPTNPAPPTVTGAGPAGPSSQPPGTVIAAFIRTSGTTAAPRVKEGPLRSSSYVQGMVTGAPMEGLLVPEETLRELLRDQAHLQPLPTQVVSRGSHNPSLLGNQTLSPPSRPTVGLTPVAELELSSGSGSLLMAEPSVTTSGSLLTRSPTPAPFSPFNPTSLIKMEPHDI
Chain of SPIB (Q01892 whole entry): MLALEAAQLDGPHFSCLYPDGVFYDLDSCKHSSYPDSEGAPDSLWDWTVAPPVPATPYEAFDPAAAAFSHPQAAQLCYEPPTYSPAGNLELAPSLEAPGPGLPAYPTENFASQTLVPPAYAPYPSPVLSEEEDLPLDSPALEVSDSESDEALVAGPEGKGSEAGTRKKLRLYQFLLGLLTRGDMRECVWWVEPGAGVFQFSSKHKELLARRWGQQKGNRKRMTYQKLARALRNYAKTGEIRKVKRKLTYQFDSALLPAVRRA
Chain of ETV5 (P41161 whole entry): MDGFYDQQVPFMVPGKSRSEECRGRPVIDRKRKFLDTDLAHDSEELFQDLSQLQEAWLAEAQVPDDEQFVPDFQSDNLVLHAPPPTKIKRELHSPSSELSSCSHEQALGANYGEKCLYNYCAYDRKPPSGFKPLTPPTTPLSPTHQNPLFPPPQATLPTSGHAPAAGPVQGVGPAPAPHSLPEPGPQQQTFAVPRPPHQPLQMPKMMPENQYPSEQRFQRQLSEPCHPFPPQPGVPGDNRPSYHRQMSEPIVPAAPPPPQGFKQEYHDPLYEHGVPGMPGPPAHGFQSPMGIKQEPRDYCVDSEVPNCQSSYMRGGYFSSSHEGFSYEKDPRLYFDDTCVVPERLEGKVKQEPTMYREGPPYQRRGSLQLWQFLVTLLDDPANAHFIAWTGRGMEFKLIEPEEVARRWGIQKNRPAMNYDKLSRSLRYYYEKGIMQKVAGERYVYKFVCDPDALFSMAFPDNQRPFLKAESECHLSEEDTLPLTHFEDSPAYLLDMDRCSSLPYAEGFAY

For AGCGCC, the binding signal (FLI1) was 1.01 fold enrichment (6-mer frequency, TF over GST control), the binding signal (ELK1) was 1.06 fold enrichment (6-mer frequency, TF over GST control) and the binding signal (GABPA) was 1.07 fold enrichment (6-mer frequency, TF over GST control). The binding signal (ERG) was 1.05 fold enrichment (6-mer frequency, TF over GST control), the binding signal (ELF1) was 1.13 fold enrichment (6-mer frequency, TF over GST control) and the binding signal (EHF) was 1.13 fold enrichment (6-mer frequency, TF over GST control). The binding signal (SPIB) was 1.1 fold enrichment (6-mer frequency, TF over GST control), the binding signal (FEV) was 1.19 fold enrichment (6-mer frequency, TF over GST control) and the binding signal (ETV5) was 1.04 fold enrichment (6-mer frequency, TF over GST control). For the same sequence, the binding signal (ELF4) was 1.09 fold enrichment (6-mer frequency, TF over GST control), the binding signal (ETV2) was 1.09 fold enrichment (6-mer frequency, TF over GST control) and the binding signal (ELF3) was 1.09 fold enrichment (6-mer frequency, TF over GST control). For the same sequence, the binding signal (ERF) was 1.05 fold enrichment (6-mer frequency, TF over GST control), the binding signal (ETV3L) was 1.07 fold enrichment (6-mer frequency, TF over GST control) and the binding signal (ETS2) was 1.06 fold enrichment (6-mer frequency, TF over GST control). The binding signal (ETV3) was 1.14 fold enrichment (6-mer frequency, TF over GST control) and the binding signal (ETV6) was 1.16 fold enrichment (6-mer frequency, TF over GST control).
